# Laboratory results from article PMC7862700, “An all-to-all approach to the identification of sequence-specific readers for epigenetic DNA modifications on cytosine”.
# Target: T1, ELF3 (Homo sapiens, UniProt P78545 1-371)
# T1 sequence: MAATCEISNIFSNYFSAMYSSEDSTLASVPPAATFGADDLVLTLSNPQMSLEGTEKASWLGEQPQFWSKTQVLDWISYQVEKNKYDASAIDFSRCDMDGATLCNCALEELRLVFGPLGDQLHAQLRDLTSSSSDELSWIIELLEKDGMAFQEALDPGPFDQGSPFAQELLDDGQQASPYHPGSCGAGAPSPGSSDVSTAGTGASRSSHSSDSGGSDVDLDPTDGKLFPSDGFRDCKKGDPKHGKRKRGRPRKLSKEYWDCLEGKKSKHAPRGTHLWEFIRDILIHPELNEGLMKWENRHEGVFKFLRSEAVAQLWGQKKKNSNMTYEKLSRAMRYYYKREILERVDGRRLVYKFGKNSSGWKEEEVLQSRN
# Assay: DAPPL (digital affinity profiling via proximity ligation, sequencing); 10 mM Tris-HCl pH 7.5, 50 mM NaCl, 1 mM DTT, 4% glycerol, room temperature, 30 min; GST-TFs on glutathione beads, 16-mer random dsDNA library, 0.1% formaldehyde crosslink after washing; high values mean tight binding
# Conditions: protein: recombinant; tags: N-terminal GST; dsDNA, one strand shown
# Method in brief: (§1)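 Binding signal is given per hexamer as its read frequency for a factor divided by its frequency in the tag-only sample. GST-fused human transcription factors were expressed in yeast, captured on glutathione beads, barcoded with DNA and pooled with that sample, then incubated with 200 nmole of a 16-mer random double-stranded DNA library in Tris/NaCl/DTT/glycerol buffer for 30 min at room temperature. The pools were then washed, crosslinked, proximity-ligated, amplified by PCR and sequenced on an Illumina NextSeq500.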
row,Sequence,binding signal
1,TGAACG,"1.16 fold enrichment (6-mer frequency, TF over GST control)"
2,CAGTAT,"1.1 fold enrichment (6-mer frequency, TF over GST control)"
3,AGATGT,"1.04 fold enrichment (6-mer frequency, TF over GST control)"
4,GCCACA,"1.07 fold enrichment (6-mer frequency, TF over GST control)"
5,GTGCAA,"1.07 fold enrichment (6-mer frequency, TF over GST control)"
6,GATACC,"1 fold enrichment (6-mer frequency, TF over GST control)"
7,TGTTAG,"1 fold enrichment (6-mer frequency, TF over GST control)"
8,CAAGCC,"1.12 fold enrichment (6-mer frequency, TF over GST control)"
9,AGGTAA,"1.11 fold enrichment (6-mer frequency, TF over GST control)"
10,TCAGTA,"1.08 fold enrichment (6-mer frequency, TF over GST control)"

# Target: CRX (Homo sapiens, UniProt O43186 1-299)
# Assay: as above
# Conditions: protein: recombinant; tags: N-terminal GST; dsDNA, one strand shown
# Method in brief: as §1
# Chain of CRX (O43186 whole entry): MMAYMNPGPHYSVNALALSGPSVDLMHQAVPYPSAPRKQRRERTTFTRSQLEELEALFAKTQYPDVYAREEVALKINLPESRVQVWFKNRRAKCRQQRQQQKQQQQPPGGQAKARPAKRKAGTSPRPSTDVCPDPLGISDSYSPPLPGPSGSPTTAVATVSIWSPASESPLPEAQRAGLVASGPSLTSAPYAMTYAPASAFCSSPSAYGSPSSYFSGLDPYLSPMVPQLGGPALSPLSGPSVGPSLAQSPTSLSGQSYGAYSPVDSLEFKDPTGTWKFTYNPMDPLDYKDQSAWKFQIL
row,Sequence,binding signal
1,GCGTTA,"1.06 fold enrichment (6-mer frequency, TF over GST control)"
2,ATAACG,"1 fold enrichment (6-mer frequency, TF over GST control)"
3,AAAGTC,"1.01 fold enrichment (6-mer frequency, TF over GST control)"
4,AAGCCA,"1.12 fold enrichment (6-mer frequency, TF over GST control)"
5,TCTGAG,"1.04 fold enrichment (6-mer frequency, TF over GST control)"
6,AGGTAA,"1.14 fold enrichment (6-mer frequency, TF over GST control)"
7,GATTGA,"1.11 fold enrichment (6-mer frequency, TF over GST control)"
8,TCAGTA,"1.07 fold enrichment (6-mer frequency, TF over GST control)"

# Target: ETV1 (Homo sapiens, UniProt P50549 1-477)
# Assay: as above
# Conditions: protein: recombinant; tags: N-terminal GST; dsDNA, one strand shown
# Method in brief: as §1
# Chain of ETV1 (P50549 whole entry): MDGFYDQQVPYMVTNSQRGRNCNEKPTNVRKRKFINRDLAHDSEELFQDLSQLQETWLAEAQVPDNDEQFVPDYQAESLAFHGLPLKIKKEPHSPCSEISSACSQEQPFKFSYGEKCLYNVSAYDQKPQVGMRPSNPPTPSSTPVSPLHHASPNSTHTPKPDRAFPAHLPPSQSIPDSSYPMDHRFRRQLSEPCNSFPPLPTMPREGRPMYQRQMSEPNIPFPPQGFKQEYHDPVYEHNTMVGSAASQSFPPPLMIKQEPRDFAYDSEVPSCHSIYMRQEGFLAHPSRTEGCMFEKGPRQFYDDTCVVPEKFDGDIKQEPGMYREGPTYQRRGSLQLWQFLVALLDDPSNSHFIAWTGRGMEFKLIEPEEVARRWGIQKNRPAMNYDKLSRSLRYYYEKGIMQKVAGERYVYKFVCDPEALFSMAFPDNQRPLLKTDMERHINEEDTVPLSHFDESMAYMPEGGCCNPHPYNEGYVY
row,Sequence,binding signal
1,GTTGCC,"1.05 fold enrichment (6-mer frequency, TF over GST control)"
2,TGAACG,"1.02 fold enrichment (6-mer frequency, TF over GST control)"
3,GCCACA,"1.08 fold enrichment (6-mer frequency, TF over GST control)"
4,CCACCA,"1.02 fold enrichment (6-mer frequency, TF over GST control)"
5,GTGCAA,"1.05 fold enrichment (6-mer frequency, TF over GST control)"
6,GATACC,"1 fold enrichment (6-mer frequency, TF over GST control)"
7,AGGTAA,"1.02 fold enrichment (6-mer frequency, TF over GST control)"
8,CAACGG,"1.01 fold enrichment (6-mer frequency, TF over GST control)"

# Target: T2, ERF (Homo sapiens, UniProt P50548 1-548)
# T2 sequence: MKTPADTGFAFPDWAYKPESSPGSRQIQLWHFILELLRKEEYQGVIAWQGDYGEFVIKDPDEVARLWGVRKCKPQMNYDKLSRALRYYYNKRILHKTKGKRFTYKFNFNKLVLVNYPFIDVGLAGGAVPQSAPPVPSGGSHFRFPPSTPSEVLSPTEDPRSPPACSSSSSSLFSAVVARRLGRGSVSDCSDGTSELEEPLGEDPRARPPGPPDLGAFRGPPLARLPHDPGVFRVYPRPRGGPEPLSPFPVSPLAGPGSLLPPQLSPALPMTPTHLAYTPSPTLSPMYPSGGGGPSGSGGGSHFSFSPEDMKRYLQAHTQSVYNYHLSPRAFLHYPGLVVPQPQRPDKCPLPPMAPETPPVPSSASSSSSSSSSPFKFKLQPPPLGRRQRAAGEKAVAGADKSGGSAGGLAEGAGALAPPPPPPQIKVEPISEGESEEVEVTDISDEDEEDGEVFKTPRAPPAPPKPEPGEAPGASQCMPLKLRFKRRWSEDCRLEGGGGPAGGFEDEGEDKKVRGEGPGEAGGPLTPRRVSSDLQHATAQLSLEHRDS
# Assay: as above
# Conditions: protein: recombinant; tags: N-terminal GST; dsDNA, one strand shown
# Method in brief: as §1
row,Sequence,binding signal
1,ACACAG,"1.04 fold enrichment (6-mer frequency, TF over GST control)"
2,CAGTAT,"1.1 fold enrichment (6-mer frequency, TF over GST control)"
3,AGGTAA,"1.06 fold enrichment (6-mer frequency, TF over GST control)"
4,CAACGG,"1.08 fold enrichment (6-mer frequency, TF over GST control)"

# Target: T3, ETV3L (Homo sapiens, UniProt Q6ZN32 1-361)
# T3 sequence: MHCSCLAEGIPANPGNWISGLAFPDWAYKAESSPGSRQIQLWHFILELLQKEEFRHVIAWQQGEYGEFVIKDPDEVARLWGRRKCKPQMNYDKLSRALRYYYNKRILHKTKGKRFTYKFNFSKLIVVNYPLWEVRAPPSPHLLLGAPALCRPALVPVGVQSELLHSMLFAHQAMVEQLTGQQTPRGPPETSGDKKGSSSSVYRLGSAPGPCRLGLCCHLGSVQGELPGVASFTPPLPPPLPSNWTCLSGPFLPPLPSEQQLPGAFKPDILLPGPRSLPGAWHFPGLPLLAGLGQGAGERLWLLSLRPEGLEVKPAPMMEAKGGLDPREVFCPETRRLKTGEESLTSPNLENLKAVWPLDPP
# Assay: as above
# Conditions: protein: recombinant; tags: N-terminal GST; dsDNA, one strand shown
# Method in brief: as §1
row,Sequence,binding signal
1,GTTGCC,"1.03 fold enrichment (6-mer frequency, TF over GST control)"
2,GCGTTA,"1.04 fold enrichment (6-mer frequency, TF over GST control)"
3,ACACAG,"1.05 fold enrichment (6-mer frequency, TF over GST control)"
4,CAGTAT,"1.02 fold enrichment (6-mer frequency, TF over GST control)"
5,AGATGT,"1 fold enrichment (6-mer frequency, TF over GST control)"
6,TCTGAG,"1.01 fold enrichment (6-mer frequency, TF over GST control)"
7,CCACCA,"1.04 fold enrichment (6-mer frequency, TF over GST control)"
8,GTCATT,"1.01 fold enrichment (6-mer frequency, TF over GST control)"
9,ACGCGT,"1.02 fold enrichment (6-mer frequency, TF over GST control)"
10,GCGCAC,"1.03 fold enrichment (6-mer frequency, TF over GST control)"
11,GGCCTG,"1.04 fold enrichment (6-mer frequency, TF over GST control)"
12,GTTGTG,"1.02 fold enrichment (6-mer frequency, TF over GST control)"
